From PMC4336329 (PLoS ONE, 2015)
The whole screen tested about 310,000 compounds, of which about 14,000 (4.5%) showed an effect of 50% or more. The effect is printed as a negative number. The full list was thinned out, with strong results kept by preference.

Target: human ether-à-go-go-related gene (hERG) potassium channel (human, UniProt Q12809)
Experiment: primary screen, population patch clamp on CHO cells stably expressing hERG; higher = less effect of the substance
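Note: peak tail current of the secondary pulse compared with the same well before compound.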

Sequence of human ether-à-go-go-related gene (hERG) potassium channel (Q12809 whole entry, looked up): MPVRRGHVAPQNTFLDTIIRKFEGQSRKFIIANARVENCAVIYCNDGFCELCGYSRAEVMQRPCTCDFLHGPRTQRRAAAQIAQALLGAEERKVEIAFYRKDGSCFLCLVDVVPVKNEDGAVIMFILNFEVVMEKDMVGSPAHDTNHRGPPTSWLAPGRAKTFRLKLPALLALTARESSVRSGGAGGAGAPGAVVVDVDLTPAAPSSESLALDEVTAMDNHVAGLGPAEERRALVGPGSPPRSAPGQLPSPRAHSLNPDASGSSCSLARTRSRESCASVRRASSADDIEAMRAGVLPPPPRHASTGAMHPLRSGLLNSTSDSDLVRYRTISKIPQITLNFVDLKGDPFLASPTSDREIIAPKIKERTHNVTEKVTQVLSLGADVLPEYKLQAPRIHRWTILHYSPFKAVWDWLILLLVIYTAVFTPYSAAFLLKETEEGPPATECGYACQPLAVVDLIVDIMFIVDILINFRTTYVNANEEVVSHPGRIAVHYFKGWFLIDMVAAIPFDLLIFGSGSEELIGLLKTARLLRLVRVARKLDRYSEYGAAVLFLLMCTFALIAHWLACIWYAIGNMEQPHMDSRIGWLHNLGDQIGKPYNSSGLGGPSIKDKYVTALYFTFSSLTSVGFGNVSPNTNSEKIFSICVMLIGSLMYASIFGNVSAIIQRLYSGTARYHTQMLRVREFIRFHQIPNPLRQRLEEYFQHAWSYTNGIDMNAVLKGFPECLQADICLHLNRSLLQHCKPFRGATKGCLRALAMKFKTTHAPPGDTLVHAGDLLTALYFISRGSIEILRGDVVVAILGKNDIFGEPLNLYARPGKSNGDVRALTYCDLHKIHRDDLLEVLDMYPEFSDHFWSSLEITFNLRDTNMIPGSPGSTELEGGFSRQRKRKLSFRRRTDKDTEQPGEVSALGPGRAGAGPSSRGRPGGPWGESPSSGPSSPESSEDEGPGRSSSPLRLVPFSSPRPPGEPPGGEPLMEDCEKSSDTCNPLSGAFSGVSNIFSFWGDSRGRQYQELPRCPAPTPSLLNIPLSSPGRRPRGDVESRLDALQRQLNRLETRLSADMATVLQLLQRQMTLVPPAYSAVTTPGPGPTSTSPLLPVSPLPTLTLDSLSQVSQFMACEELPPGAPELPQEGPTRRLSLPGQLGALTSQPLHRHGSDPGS

Row | SMILES | hERG current change (%, negative = inhibition) at 10uM [%]
1 | COC(=O)C1=C(c2ccc(F)cc2OCc2ccccc2)C[C@@H]2CC[C@H]1N2C(=O)N1CCCCC1 | -9.9
2 | Cc1ccc(S(=O)(=O)N(C)C)cc1NC(=S)N1CCc2ccccc21 | 11.5
3 | CCCCn1c(=O)[nH]c(=O)c2c1nc(-c1ccc(-c3ccc(F)cc3)o1)n2C | -55
4 | O=C(c1cc(-c2ccc(Cl)cc2)nc2ccccc12)N1CCOCC1 | -68.8
5 | CN1CCN(C(=O)CCCOc2cc(=O)n(C)c3ccccc23)CC1 | 0.874
6 | O=C(COc1ccccc1)Nc1ccccc1C(=O)NCc1ccco1 | -6.63
7 | Cc1ccc(NC(=O)C2CCCN(C(=O)c3ccc(Cl)cc3)C2)c(C)c1 (stereo not shown) | -59
8 | COc1cccc(C(=O)C2CCCN(Cc3ccc4nonc4c3)C2)c1 (stereo not shown) | -48.5
9 | Cc1ccc(NC(=O)NCCN2CCN(c3ccccc3)CC2)cc1Cl | 16.7
10 | Cc1cccc(N2CC(C(=O)OCc3ccc([N+](=O)[O-])cc3)CC2=O)c1 (stereo not shown) | -64
11 | CC1(C)Cc2cccc(OCC(=O)N3CCN(c4ccccc4Cl)CC3)c2O1 | -64.3
12 | CCCCS(=O)CC(CS(=O)CCCC)OC(=O)c1ccc(C)cc1 (stereo not shown) | -49.2
13 | Cc1ccc(-c2c[n+](CC(=O)N3c4ccccc4Sc4ccccc43)c3n2CCC3)cc1.[Cl-] | -49.1
14 | CCOc1ccc2nc(N3CCC(C(=O)Nc4nnc(CC)s4)CC3)sc2c1 | 11.9
15 | O=C(CN(c1ccccc1)S(=O)(=O)c1ccccc1)Nc1ccc(F)cc1 | 22.6
16 | CC(C)(C)c1ccc(C(=O)Nc2ccc(Oc3cccnc3)nc2)cc1 | -61.2
17 | O=C(O)CCCNC(=O)Cc1ccccc1 | 5.08
18 | COc1ccccc1C(=O)N/C(=C\c1cn(C)c2ccccc12)C(=O)NCCCn1ccnc1 | 3.22
19 | Cc1ccc2nc(SCC(=O)N3CC(C)OC(C)C3)nc(=O)n2c1 (stereo not shown) | -13
20 | CCN1C(=O)c2ccccc2Sc2ccc(C(=O)NCCC(C)C)cc21 | -7.94
21 | c1ccc(COc2ccccc2CNc2nn[nH]n2)cc1 | 13.1
22 | Cc1cc(Cl)ccc1OCC(=O)NC1CCCC1 | -22.2

Row | SMILES | hERG current change (%, negative = inhibition) at 10uM [%]
23 | CCC(C)n1c(=S)[nH]c2ccccc2c1=O (stereo not shown) | -0.621
24 | Cc1sc2nc(CSc3ccccc3)nc(NCCN(C)C)c2c1C | -72.2
25 | Cc1cc(C(=O)NNC(=O)c2ccccc2[N+](=O)[O-])c(C)o1 | 11.2
26 | NC(=O)C1CCN(C(=O)COc2ccc3c(c2)oc(=O)c2ccccc23)CC1 | 3.62
27 | Cc1ccc(CN2CCN(/N=C/C=C/c3ccccc3[N+](=O)[O-])CC2)cc1 | -21.1
28 | Cc1ccc(S(=O)(=O)n2cnc3cc([N+](=O)[O-])ccc32)cc1C | -19.9
29 | CCCCn1c(CN2CCN(c3ccccc3)CC2)nc2c1c(=O)n(C)c(=O)n2C | -45.7
30 | O=C(Cn1nnc(N2CCCC2)n1)N/N=C/c1ccc(Cl)cc1 | 13.1
31 | CCN1C(=O)c2cccc3c(S(=O)(=O)N4CCC(C)CC4)ccc1c23 | -16.8
32 | COc1ccc(OC)c(Nc2cc(C)nc3ccccc23)c1 | -57.6
33 | COC(=O)c1sccc1NC(=S)Nc1cc(OC)ccc1OC | 30.4
34 | C/C(=N\NC1=NCCN1)c1ccc(N)c([N+](=O)[O-])c1 | -15.2
35 | CC(C)CN1CCN(Cc2nc(C(C)C)cs2)CC1CCO (stereo not shown) | 1.27
36 | O=[N+]([O-])c1cccnc1N1CCCCC1 | 5.7
37 | O=[N+]([O-])c1ccccc1/C=N/NC1=NCCN1 | 7.6
38 | Cc1ccc(C)c(CN2CCSCC2)c1 | 17.3
39 | Cc1ccc(NS(=O)(=O)c2cccc(C(=O)NCC(c3ccco3)N3CCCC3)c2)cc1 (stereo not shown) | -47.4
40 | O=C(CN1CCCC1)NN=C(c1ccccc1)c1ccccc1 | -68.3
41 | Cc1[nH]c2ccccc2c1C(C[N+](=O)[O-])c1cccc(O)c1 (stereo not shown) | 8.53
42 | COC(=O)c1c(C(=O)OC)c2n(c1C)CCS2 | 3.54
43 | CCOC(=O)C1(CCOC)CCN(Cc2cc3ccccc3s2)CC1 | -22.5
